An excerpt weighted towards active compounds, which were near 20% of everything screened.
Shiga toxin inh = inhibitors of Shiga toxin in Vero cells | inhibition, % at 38.7 µM | hit rate 9.2% among 290,000 | Vero cells, Shiga toxin protein synthesis inhibition reporter; in the data active = inhibition mostly above about 28%, no sharp cut-off; inactive = mostly below about 43%; also: 0% is about no effect
Pf growth 48h = inhibits P. falciparum growth in the first generation, 48 h. P. falciparum luciferase growth in erythrocytes, 48 h. Potency, µM (titrated, usually from 28.7 µM), inactives show at the top dose activity change, negative = inhibition, usual class: inhibitors. hit rate 5.9% among 310,000; also: potency is read from the fitted curve at half-maximal effect; % is scaled to controls: 0 for no effect and ±100 for the full control effect
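Luciferase-expressing parasites in RBCs, 2% Hct / 0.1% parasitemia final; RPMI 1640 + 0.5% Albumax; 37 C, 5% CO2, one generation; luminescence read-out, lower signal = inhibition.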
HCMV inh = human cytomegalovirus inhibition. HFF cells, HCMV-luciferase reporter, 72 h; active compounds read low. activity change, negative = inhibition, % at 57.5 µM. hit rate 4.5% among 410,000. AID 1259415; in the data active = activity change below about -60%; inconclusive = no clear call, values can overlap the other calls; inactive = above about -39%; also: % is scaled to controls: 0 for no effect and ±100 for the full control effect
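Cell-based, HFFs, 1000 cells/well, 16 h 37C; cpds in DMSO + HCMV-luc, MOI 1 PFU/cell; 72 h 37C; OneGlo luminescence after 5 min RT; norm. to buffer vs Salinomycin 10uM.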
Cycloheximide cs = affects cycloheximide protein synthesis inhibition readout, counter-screen. cell reporter, cycloheximide protein synthesis inhibition counterscreen. max response, %. hit rate 12% among 300,000. AID 2314; in the data active = max response mostly above about 13%, no sharp cut-off; inactive = mostly below about 14%; also: read at 38.3 µM for the half of the compounds with a filed dose; 0% is about no effect
Pf growth 96h = P. falciparum growth inhibition at 96 hours | P. falciparum luciferase reporter growth, 96 h | hit rate 6.9% among 320,000 | AID 504834 | Potency, µM (top dose mostly 28.7 µM), without a hit: at the highest dose activity change, negative = inhibition, most hits filed as inhibitors; also: potency is read from the fitted curve at half-maximal effect; % is scaled to controls: 0 for no effect and ±100 for the full control effect
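Parasite growth measured via integrated firefly luciferase reporter in P. falciparum. Infected erythrocytes at 2% hematocrit, 0.05% parasitemia final were treated 96 hours at 37 C under 5% CO2, and luminescence was read.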
* hit, by the source's call; i = inactive; ? = inconclusive; . = not tested or not shown; + = active, no number; [ ] = another dose, or the depositor's remark. Unless noted, calls follow the shape of the dose curve; as a rule, active = well fitted inhibition curve with a large enough effect; inconclusive = small, poorly fitted or top-dose-only effect, or another doubt; inactive = no such curve, though single readings can be large or run the other way.

SMILES	Shiga toxin inh	Pf growth 48h	HCMV inh	Cycloheximide cs	Pf growth 96h
O=C(Oc1ccc(/C=N/NC(=O)c2ccccn2)cc1)c1cccc(F)c1	.	.	18	.	.
CCN(CC)CCCC(C)Nc1nccc2cccc(Cl)c12 (centres undefined)	.	.	-15	.	.
CCOc1ccc(CCNC(=O)Cn2nc(C)c3c(C)n(-c4ccccc4)nc3c2=O)cc1	-9	-5%	?	-2	?
CN(CC(=O)Nc1cccc(Cl)c1)S(=O)(=O)c1ccc2c(c1)n(C)c(=O)c(=O)n2C	-5	?	-5	-9	1%
Brc1ccc(-c2csc(Nc3nc(-c4ccc(Br)cc4)cs3)n2)cc1	42	?	-87*	22*	?
Cc1ccc(OCc2nnc(SCC(=O)Nc3cccc4ccccc34)n2-c2ccccc2)cc1	7	?	26	1	13µM*
CC(=O)N(C1=C(Cl)C(=O)c2ccccc2C1=O)C1CCCCC1	-6	?	-103*	0	?
O=C1C2C3C=CC(C3=C(c3ccccc3)c3ccccc3)C2C(=O)N1Cc1ccccc1 (centres undefined)	14	.	-29	10	35%
O=c1[nH]c(CN2CCN(Cc3ccccc3)CC2)nc2scc(-c3ccccc3)c12	12	?	14	-1	-11%
COc1ccc2oc(C(=O)Nc3nc4ccccc4[nH]3)c(C)c2c1	70*	21%	-6	57*	?
CC(C=NNc1ccc([N+](=O)[O-])cn1)=Cc1ccccc1	.	.	113	.	.
OCCCNC(=S)Nc1ccc(Oc2ccccc2)cc1	24	-16%	?	0	25%
CC(Nc1ccnc2cc(Cl)ccc12)c1ccc(S(N)(=O)=O)cc1 (centres undefined)	-15	1.9µM*	14	6	2.3µM*
Cc1onc(-c2ccccc2)c1C(=O)Nc1sc2c(c1C(N)=O)CCC2	-6	-10%	?	-4	-2%
O=C(/C=C/Nc1ccc(F)c(F)c1)c1cccs1	53*	241%	306	40*	10µM*
COc1ccccc1C(=O)Nc1ccc(S(=O)(=O)Nc2nc(C)cc(C)n2)cc1	.	.	0	.	.
CCCCn1c(O)c(C(CC)=Nc2cccc(C(=O)O)c2)c(=O)[nH]c1=O	8	32%	3	1	17%
COc1cc2ncc(C(=O)c3ccccc3)c(N3CCN(Cc4ccccc4)CC3)c2cc1OC	15	4.7µM*	12	1	?
O=C(Nc1cccc(OC(=O)c2ccco2)c1)c1ccco1	42	20%	13	15	.
Cn1c(SCc2ccccc2)nnc1-c1cnccn1	97*	13%	-61*	37*	2%
Cc1ccccc1-c1nc(C#N)c(N2CCC(C)CC2)o1	46*	39%	4	24*	57%
COc1ccc(N2C(=NC(=O)C3CCCCC3)SC3CS(=O)(=O)CC32)cc1OC (centres undefined)	-2	5%	-9	-1	16%
O=C(NNc1c2ccccc2nc2ccccc12)c1cccc(O)c1	9	13µM*	-61*	8	?
COc1cccc(C(=O)NNC2=C(C(=O)C(F)(F)F)CCC2)c1	68*	49%	65	41*	48%
CCC(=O)Nc1cccc(-c2cnc3ccccc3n2)c1	36*	.	61	47*	?
SMILES	Shiga toxin inh	Pf growth 48h	HCMV inh	Cycloheximide cs	Pf growth 96h
Cn1ncc2c(NCc3cccc(Cl)c3)ncnc21	.	.	-2	.	.
Cc1c(C#N)c(N)nc2c3c(sc12)NC(=O)CC3c1ccc(Cl)cc1 (centres undefined)	-11	?	-81*	1	-13%
Cc1ccc(Cl)cc1N(C)C(=O)Cn1ncc2c([nH]c3ccccc32)c1=O	-2	?	-69*	6	?
O=C(c1ccco1)N1CCN(c2ccc([N+](=O)[O-])cc2F)CC1	40*	15%	8	13*	16%
CC1CC(C)CN(S(=O)(=O)c2ccc(NC(=O)C3CC(=O)N(Cc4ccccc4)C3)cc2)C1 (centres undefined)	-3	?	3	-1	?
Cc1ccc(S(=O)(=O)N2CCOCC2)cc1C(=O)Nc1nc(-c2cccnc2)cs1	-11	9.3µM*	-16	1	-9%
Cc1nn(-c2ccccc2)nc1C(=O)Oc1cc(C(F)(F)F)nn1-c1ccccc1	-2	0.37µM*	-33	-2	-29%
Cc1cccc(C)c1N1CCN(c2ccc3nnc(C(F)(F)F)n3n2)CC1	-3	9.3µM*	95	-2	.
CCCCOc1ccc(Br)cc1CSC(=N)N	-19	4.7µM*	-98*	-9	?
COc1ccc([C@]23Cc4cc(C#N)ccc4[C@H](O2)c2c(cc(C)n(Cc4ccccc4)c2=O)O3)cc1	i	1.9µM*	.	8	-4%[5.75 µM]
COCCOC(=O)c1c(NC(=O)CN2CCOCC2)sc(C(N)=O)c1C	33	-13%	-9	-2	.
CN(C)c1ccc(Nc2ncnc3ccc(Br)cc23)cc1	.	29%	-76*	-3	0%
O=C(Cc1ccc(Cl)cc1)N/N=C/c1cccc(O)c1	26	32%	-32	4	7%
COc1cc([C@@H]2[C@H]3CNCC=C3C(C#N)=C(N)C2(C#N)C#N)ccc1OC(C)C	24	13µM*	20	-1	-12%
Cc1cc2n(n1)CCCN2C(=O)Nc1ccc(Cl)cc1	.	.	19	.	.
COC(=O)c1sc2nc3c(cc2c1N)C(=O)CC(C)(C)C3	-12	25%	59	-3	29%
CCOC(=O)NC(=O)CSc1nnnn1-c1ccccc1	1	-1%	-7	-3	?
CCOC(=O)C1(C)CCCN1C(=O)c1cccc(F)c1 (centres undefined)	.	.	-1	.	.
Cc1cccc(N2CCN(C(=O)c3ccc4nc(N5CCCCC5)sc4c3)CC2)c1C	31	?	-25	3	?
Cc1cccc(C(=O)NCCc2nc3ccccc3n2Cc2ccc(Cl)cc2)c1	.	.	-29	.	.
CC(=O)N1N=C(c2ccccc2O)CC1c1cccs1 (centres undefined)	3	-5%	59	-2	3%
Cc1cc(C(=O)N/N=C/c2ccc(-c3ccc([N+](=O)[O-])cc3C)o2)n[nH]1	-8	-12%	-15	-4	?
CC(C)CN(C(=O)c1nn(C)c(=O)c2ccccc12)c1nc2ccccc2s1	29	10µM*	-22	3	.
COc1cc([C@H]2c3[nH]c4ccccc4c3C[C@H]3C(=O)N4[C@@H](c5cc(OC)c(OC)c(OC)c5)c5[nH]c6ccccc6c5C[C@H]4C(=O)N23)cc(OC)c1OC	-13	0.41µM*	.	-4	0.47µM*

Assay outcomes as filed in PubChem BioAssay.
